Source: PubChem BioAssay (NCI)
About 83,000 compounds went through this panel and 20% of them were active in at least one assay; those are over-represented in the sample as a whole.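 48-hour exposure, single concentration, 96-well plates; percent growth endpoint where 0 means no net growth. Active: below 10.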 Calls of active or inactive are those of the source.

What follows are compounds tested on NCI-H460 lung (assay: NCI-60 one-dose screen, 48 h (100 = growth as untreated, 0 = no growth, -100 = all killed)). Conditions: 10 µM unless noted.

Compound | growth
CC1(C)CC[C@]2(C(=O)O)CC[C@]3(C)C(=CCC4[C@@]5(C)C[C@@H](O)[C@@H]6OC(c7ccccc7O)OC[C@@]6(C)C5CC[C@]43C)C2C1 (some centres undefined) | 46% (inactive)
CN(c1ccc(Br)cc1)S(=O)(=O)c1ccc(-c2cnc(C3CC3)o2)cc1 | 16.8% (inactive)
CN1CCN(c2nc(-c3csc(-c4ccncc4)n3)cc3ccccc23)CC1 | 78.2% (inactive)
O=C(O)c1ccc(-n2cc(CNc3ccc(F)cc3)c(-c3ccc(C(F)(F)F)cc3)n2)cc1 | 84.4% (inactive)
CSc1nccc(-c2c(-c3ccc(F)c(OCc4ccc(F)cc4)c3)nc3sccn23)n1 | 89.8% (inactive)
O=C(COc1ccc(C2SCC(=O)N2c2ccccc2)cc1)c1ccccc1 (centres undefined) | 102% (inactive)
O=C(O)CNS(=O)(=O)c1ccc(Oc2ccc(S(=O)(=O)NCC(=O)O)cc2)cc1 | 101% (inactive)
Cn1nc(Nc2ccccc2)c(C(=O)NN)c1N | 107% (inactive)
COc1cc(/C=N/n2cnc3oc(-c4ccccc4)cc3c2=N)cc(CN2CCN(C)CC2)c1O | 108% (inactive)
CC(C)SC1=NC(=C(C(=N1)NC2=ClC=CC=C2)C#N)C3=CC=CC=C3 | 22.2% (inactive)
NS(=O)(=O)c1ccc(Nc2nc(N/N=C/c3ccc(F)cc3)nc(Nc3ccccc3)n2)cc1 | 65.1% (inactive)
C#C[C@]1(O)CC[C@H]2[C@@H]3CC=C4c5sc(Nc6cccc(C)n6)nc5CC[C@]4(C)[C@H]3CC[C@@]21C | 4.46% (active)
CNC(=O)c1cc(Oc2ccc3nc(NC(=O)c4cc(C)cc(C)c4)sc3c2)ccn1 | 93.1% (inactive)
C=C(C)[C@@H]1CC[C@]2(COS(C)(=O)=O)CC[C@]3(C)[C@H](CC[C@@H]4[C@@]5(C)CCCNC(C)(C)[C@@H]5CC[C@]43C)[C@@H]12 | 13.5% (inactive)
CC(C)=CCc1c2c(c(O)c3c1O[C@]14C(=C[C@@H]5C[C@H]1C(C)(C)O[C@@]4(C/C=C(/C)C(=O)O)C5=O)C3=O)CC(O)C(C)(C)O2 (some centres undefined) | -33.2% (active)
O=C(Cn1cc(CN2C(=O)c3ccc([N+](=O)[O-])cc3C2=O)nn1)Nc1ccccc1Br | 108% (inactive)
COc1cc(-c2nc(SCc3ccc(C)cc3)[nH]c(=O)c2C#N)ccc1OCc1ccccc1 | 104% (inactive)

Compound | growth
CC(C)N=C(N/C(N)=N/c1nc2ccccc2s1)NC(C)C | 48.8% (inactive)
O=C(Nc1cc(Cl)cc(Cl)c1)Nc1ccc2oc(=O)ccc2c1 | 1.17% (active)
CS(=O)(=O)c1nccc(-c2c(-c3ccc(F)c(OCc4ccccc4)c3)nc3sccn23)n1 | 43.5% (inactive)
COc1ccc(C2C(C#N)=C(N)Oc3c2sc2ccc(C)cc32)cc1 (centres undefined) | 15.2% (inactive)
C#C[C@]1(O)CC[C@H]2[C@@H]3CC=C4c5sc(-c6ccccn6)nc5CC[C@]4(C)[C@H]3CC[C@@]21C | 75.9% (inactive)
COc1ccc(OC)c([C@H]2c3[nH]c4ccccc4c3C[C@H]3C(=O)N(CCCCCCC(=O)NO)CC(=O)N23)c1 | 87.1% (inactive)
Cc1cnc2nc(NN)[nH]n12 | 103% (inactive)
COc1ccc(-c2nc3cc(Cl)c(Cl)cc3n2CC(=O)N=Nc2c(O)[nH]c3ccc(Br)cc23)cc1 | -42.5% (active)
O=C(NCCCCCCNC(=O)c1c2c(nc3ccccc13)-c1cccnc1SC2)c1c2c(nc3ccccc13)-c1cccnc1SC2 | 75% (inactive)
COc1ccc(-c2ccc3c4c(cccc24)C(=O)N(N2C(=O)c4cccc5cccc(c45)C2=O)C3=O)cc1 | 102% (inactive)
COc1ccc(-c2nc3cc(Cl)c(Cl)cc3n2CC(=O)N=Nc2c(O)[nH]c3ccc(Cl)cc23)cc1 | 16.9% (inactive)
CCOC(=O)c1c(NCC(=O)Nc2ccc(Br)cc2)sc2c1CCCC2 | 68.9% (inactive)
CN1C(=O)/C(=C/C=C/c2ccco2)SC1=S | 99.1% (inactive)
COc1ccc(-c2nnc(SCc3ccc(O)c4ncccc34)o2)cc1 | 14.9% (inactive)
C#CCOc1ccc(/C=N/Nc2nc(-c3cc4cc(Br)cc(Br)c4oc3=O)cs2)cc1 | 101% (inactive)
CS(=O)c1nccc(-c2c(-c3ccc(F)c(OCCc4ccc(F)cc4)c3)nc3sccn23)n1 (centres undefined) | 59.1% (inactive)
O=C1[C@@H]2Cc3c([nH]c4ccccc34)[C@H](c3c(Cl)cccc3Cl)N2C(=O)CN1C1CCN(Cc2c(F)cccc2F)CC1 | 55.6% (inactive)
